According to PubChem BioAssay (NCATS):
Records with an inconclusive call do not appear. Activity calls are given as the source filed them. The call rests on the fitted dose curve.

Tests used:
[1] = Primary qHTS for inhibitors of SARS-S pseudo-typed particle cell entry (AID 1479145); conditions: SARS-S pseudotyped particle cell entry, luciferase reporter; series mostly up to 57.1 µM; further: nearly all actives have a fitted effect of over 45% in size
[2] = Primary qHTS for Huh7 cytotoxicity: counterscreen for inhibitors of MERS-S pseudotyped particle cell entry (AID 1479147); conditions: cell viability read-out; series mostly up to 57.1 µM
[3] = Primary qHTS for Vero E6 cytotoxicity: counterscreen for inhibitors of SARS-S pseudo-typed particle cell entry (AID 1479150); conditions: cell viability; series mostly up to 57.1 µM
[4] = Primary qHTS for inhibitors of MERS-S pseudo-typed particle cell entry (AID 1479149); conditions: MERS-S pseudotyped particle entry, luciferase; series mostly up to 57.1 µM; further: nearly all actives have a fitted effect of over 60% in size

Measured: Potency

CC(=O)Nc1ccc(CC(=O)O)cc1
inactive: [1] | [2] | [3]

CCCCCCCCCCCCCCCCCC(=O)OCC(O)CO (stereo unspecified)
inactive: all assays above

CC(C)COC(=O)c1ccc(N)cc1
inactive: all assays above
